From the supplement of paper PMC12494721
Counter-ions that a name gives are not always drawn.

Legend:
Conditions in all cases: incubation time: 27 h, anaerobic, 37 °C;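 for the amine columns active = adjusted P below 0.05 in both replicates with a change the same way and a mean fold change under 0.8 or over 1.25; inactive = the rest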
[1] = system: Clostridium sporogenes DSM 1664; assay: growth (OD595) fold change vs plate DMSO controls (fold change (ratio)); higher = more growth
Method in brief: (§1)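 Growth is the fold change relative to the median of plate DMSO controls. Readings came from anaerobic mGAM cultures in 96-well plates grown for 27 h at 37 °C and read at 595 nm. They were blank-subtracted, corrected for compound background with 20 µM compound solutions in water, and converted to OD with a calibration factor of 5. Values are means of 2 biological replicates, and fold changes above 1.5 were set to NA.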

Escherichia coli IAI1 [2] = assay: as above
Method in brief: as §1

[3] = system: Klebsiella aerogenes DSM 30053; assay: as above
Method in brief: as §1

[4] = system: Ruminococcus gnavus DSM 108212; assay: as above
Method in brief: as §1

[5] = system: Klebsiella aerogenes DSM 30053; assay: fold change of Histamine concentration vs plate DMSO controls (fold change (ratio)); higher = more amine produced, active = hit call of the paper (significant change in both replicates, either direction)
Method in brief: (§2)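 Amine values are fold changes relative to DMSO-only wells on the same plate. They derive from 27 h, 37 °C anaerobic mGAM cultures of four gut bacterial strains in 80 µL wells, dosed at 20 µM final, or 50 µM final for sweeteners. Extraction of the whole culture, LC–triple-quadrupole MS in dynamic MRM mode, external calibration curves and within-batch drift correction were used, with 2 biological replicates averaged.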

[6] = system: Clostridium sporogenes DSM 1664; assay: fold change of Tryptamine concentration vs plate DMSO controls (fold change (ratio)); higher = more amine produced, active = hit call of the paper (significant change in both replicates, either direction)
Method in brief: as §2

[7] = system: Ruminococcus gnavus DSM 108212; assay: as above
Method in brief: as §2

Escherichia coli IAI1 [8] = assay: fold change of Putrescine concentration vs plate DMSO controls (fold change (ratio)); higher = more amine produced, active = hit call of the paper (significant change in both replicates, either direction)
Method in brief: as §2

[9] = system: Klebsiella aerogenes DSM 30053; assay: as above
Method in brief: as §2

Escherichia coli IAI1 [10] = assay: fold change of Cadaverine concentration vs plate DMSO controls (fold change (ratio)); higher = more amine produced, active = hit call of the paper (significant change in both replicates, either direction)
Method in brief: as §2

[11] = system: Klebsiella aerogenes DSM 30053; assay: as above
Method in brief: as §2

[12] = system: Ruminococcus gnavus DSM 108212; assay: fold change of 2-Phenylethylamine concentration vs plate DMSO controls (fold change (ratio)); higher = more amine produced, active = hit call of the paper (significant change in both replicates, either direction)
Method in brief: as §2

| Structure (SMILES) | growth [1] | growth (Escherichia coli IAI1 [2]) | growth [3] | growth [4] | fold change of Histamine concentration [5] | fold change of Tryptamine concentration [6] | fold change of Tryptamine concentration [7] | fold change of Putrescine concentration (Escherichia coli IAI1 [8]) | fold change of Putrescine concentration [9] | fold change of Cadaverine concentration (Escherichia coli IAI1 [10]) | fold change of Cadaverine concentration [11] | fold change of 2-Phenylethylamine concentration [12] |
| --- | --- | --- | --- | --- | --- | --- | --- | --- | --- | --- | --- | --- |
| CC(C)NCC(O)COc1cccc2[nH]c3ccccc3c12 (stereo not given) [Carazolol] (20 µM) | 0.738 | 1 | 0.956 | 1.12 | 1.06 (inactive) | 0.732 (inactive) | 1.07 (inactive) | 0.922 (inactive) | 0.966 (inactive) | 0.889 (inactive) | 0.992 (inactive) | 1.14 (inactive) |
| CC/C(=C(/CC)c1ccc(O)cc1)c1ccc(O)cc1 [Diethylstilbestrol] (20 µM) | 0.583 | 0.984 | 1 | 0.991 | 1.03 (inactive) | 0.432 (active) | 0.88 (inactive) | 1 (inactive) | 1.01 (inactive) | 1.02 (inactive) | 0.993 (inactive) | 0.865 (inactive) |
| NS(=O)(=O)c1cc(Cl)c(Cl)c(S(N)(=O)=O)c1 [Dichlorphenamide] (20 µM) | 0.963 | 0.998 | 1.2 | 0.536 | 0.902 (inactive) | 0.966 (inactive) | 0.572 (inactive) | 1.06 (inactive) | 1.01 (inactive) | 0.995 (inactive) | 1.03 (inactive) | 0.54 (inactive) |
| CCN(Cc1ccncc1)C(=O)C(CO)c1ccccc1 (stereo not given) [Tropicamide] (20 µM) | 0.93 | 1.01 | 1.04 | 0.969 | 0.947 (inactive) | 1.06 (inactive) | 0.984 (inactive) | 1.03 (inactive) | 0.967 (inactive) | 0.991 (inactive) | 1.03 (inactive) | 0.959 (inactive) |
| CCOCCn1c(N2CCCN(C)CC2)nc2ccccc21 [Emedastine difumarate] (20 µM) | 1.08 | 1.02 | 1.03 | 0.971 | 0.993 (inactive) | 0.994 (inactive) | 1.02 (inactive) | 0.991 (inactive) | 1.01 (inactive) | 1 (inactive) | 0.999 (inactive) | 1.05 (inactive) |
| CC(C)NCC(O)c1ccc(O)c(O)c1 (single isomer, unassigned; (-)) [(-) Isoproterenol hydrochloride] (20 µM) | 1.02 | 0.976 | 1.15 | 0.899 | 0.874 (inactive) | 1.03 (inactive) | 0.857 (inactive) | 1 (inactive) | 0.996 (inactive) | 0.982 (inactive) | 1.02 (inactive) | 0.814 (inactive) |
| O=C1CCc2cc(OCCCCc3nnnn3C3CCCCC3)ccc2N1 [Cilostazol] (20 µM) | 1.06 | 0.963 | 0.98 | 0.879 | 1.04 (inactive) | 1.02 (inactive) | 0.994 (inactive) | 1.01 (inactive) | 1.03 (inactive) | 1.03 (inactive) | 0.995 (inactive) | 0.936 (inactive) |
| CC#C[C@]1(O)CC[C@H]2[C@@H]3CCC4=CC(=O)CCC4=C3[C@@H](c3ccc(N(C)C)cc3)C[C@@]21C [Mifepristone] (20 µM) | 1.19 | 0.971 | 0.986 | 1.09 | 1.02 (inactive) | 0.911 (inactive) | 0.975 (inactive) | 1.01 (inactive) | 1.02 (inactive) | 1.01 (inactive) | 0.998 (inactive) | 0.902 (inactive) |
| CCCCc1oc2ccc(NS(C)(=O)=O)cc2c1C(=O)c1ccc(OCCCN(CCCC)CCCC)cc1 [Dronedarone hydrochloride] (20 µM) | 0.948 | 1.09 | 1.02 | 0.895 | 0.99 (inactive) | 0.925 (inactive) | 0.8 (inactive) | 1.16 (inactive) | 1 (inactive) | 0.996 (inactive) | 1.01 (inactive) | 0.957 (inactive) |
| Cc1c(N)c(=O)n(-c2ccccc2)n1C [Ampyrone] (20 µM) | 1.01 | 0.995 | 0.983 | 0.854 | 0.947 (inactive) | 1.07 (inactive) | 0.901 (inactive) | 0.975 (inactive) | 0.992 (inactive) | 1.03 (inactive) | 1.01 (inactive) | 0.926 (inactive) |
| CCC1(c2ccccc2)C(=O)NCNC1=O [Primidone] (20 µM) | 0.938 | 0.953 | 0.991 | 1.01 | 1.09 (inactive) | 0.973 (inactive) | 1.02 (inactive) | 0.982 (inactive) | 1.03 (inactive) | 0.999 (inactive) | 0.981 (inactive) | 1.03 (inactive) |
| COCCOC(=O)C1=C(C)NC(C)=C(C(=O)OC/C=C/c2ccccc2)C1c1cccc([N+](=O)[O-])c1 (stereo not given) [Cilnidipine] (20 µM) | 1.19 | 0.996 | 1.16 | 0.973 | 0.989 (inactive) | 0.918 (inactive) | 0.945 (inactive) | 1 (inactive) | 1.01 (inactive) | 0.982 (inactive) | 1.03 (inactive) | 0.905 (inactive) |
| O=C(O)Cc1cc(I)c(Oc2ccc(O)c(I)c2)c(I)c1 [Tiratricol] (20 µM) | 0.903 | 1.07 | 1.04 | 0.808 | 1.04 (inactive) | 0.592 (active) | 0.827 (inactive) | 1.05 (inactive) | 1.01 (inactive) | 1.03 (inactive) | 1.01 (inactive) | 0.884 (inactive) |
| CC(C)c1nc(CN(C)C(=O)N[C@H](C(=O)N[C@@H](Cc2ccccc2)C[C@H](O)[C@H](Cc2ccccc2)NC(=O)OCc2cncs2)C(C)C)cs1 [Ritonavir] (20 µM) | 1.01 | 0.962 | 0.987 | 0.983 | 1.08 (inactive) | 0.822 (inactive) | 0.942 (inactive) | 0.943 (inactive) | 1.01 (inactive) | 0.99 (inactive) | 0.985 (inactive) | 0.939 (inactive) |
| COC(=O)C1=C(C#N)NC(C)=C(C(=O)OC(C)C)C1c1cccc([N+](=O)[O-])c1 (stereo not given) [Nilvadipine] (20 µM) | 1.01 | 1.18 | 0.953 | 0.932 | 0.971 (inactive) | 1.1 (inactive) | 1.24 (inactive) | 1.15 (inactive) | 0.936 (inactive) | 1.03 (inactive) | 1.02 (inactive) | 1.44 (active) |
| NC(=O)NS(=O)(=O)c1ccc(N)cc1 [Sulfacarbamide] (20 µM) | 0.977 | 1.02 | 0.993 | 0.94 | 1.04 (inactive) | 0.967 (inactive) | 1 (inactive) | 1.01 (inactive) | 1.02 (inactive) | 1 (inactive) | 1.01 (inactive) | 0.972 (inactive) |
| CC(=O)c1ccc2c(c1)N(CCCN1CCC(CCO)CC1)c1ccccc1S2 [Piperacetazine] (20 µM) | 0.454 | 0.148 | 0.138 | 0 | 0.95 (inactive) | 1.32 (inactive) | 1.17 (inactive) | 0.95 (inactive) | 0.978 (inactive) | 0.846 (inactive) | 0.993 (inactive) | 1.29 (inactive) |
| COC(=O)C1=C(C)NC(C)=C(C(=O)OCC(C)C)C1c1ccccc1[N+](=O)[O-] (stereo not given) [Nisoldipine] (20 µM) | 0.851 | 1.13 | 1.02 | 0.871 | 0.949 (inactive) | 1.06 (inactive) | 0.899 (inactive) | 1.1 (inactive) | 1 (inactive) | 0.981 (inactive) | 1.01 (inactive) | 0.898 (inactive) |
| C=C(NC(=O)C(=C)NC(=O)c1csc(C2=N[C@@H]3c4csc(n4)[C@H]4NC(=O)c5csc(n5)[C@H]([C@](C)(O)[C@@H](C)O)NC(=O)[C@H]5CSC(=N5)/C(=C/C)NC(=O)[C@H]([C@@H](C)O)NC(=O)c5csc(n5)[C@]3(CC2)NC(=O)[C@H](C)NC(=O)C(=C)NC(=O)[C@H](C)NC(=O)[C@H]([C@@H](C)CC)N[C@@H]2C=Cc3c([C@H](C)O)cc(nc3[C@H]2O)C(=O)O[C@@H]4C)n1)C(N)=O [Thiostrepton] (20 µM) | 0.00647 | 1.05 | 1.14 | 0.164 | 0.968 (inactive) | 0.033 (active) | 0.0887 (active) | 1.03 (inactive) | 1.03 (inactive) | 1.02 (inactive) | 1.02 (inactive) | 0.084 (active) |
| O=C(c1ccc(OCCN2CCCCC2)cc1)c1c(-c2ccc(O)cc2)sc2cc(O)ccc12 [Raloxifene hydrochloride] (20 µM) | 1.19 | 1.08 | 1.04 | 1.2 | 0.986 (inactive) | 0.932 (inactive) | 0.941 (inactive) | 0.976 (inactive) | 1.03 (inactive) | 1.01 (inactive) | 1.01 (inactive) | 0.917 (inactive) |
| CC(C)(CO)[C@@H](O)C(=O)NCCC(=O)NCCSSCCNC(=O)CCNC(=O)[C@H](O)C(C)(C)CO [D-Pantethine] (20 µM) | 1.09 | 0.976 | 1.02 | 0.955 | 0.976 (inactive) | 1.03 (inactive) | 0.986 (inactive) | 1 (inactive) | 1.03 (inactive) | 1.03 (inactive) | 1 (inactive) | 1.02 (inactive) |
| O=C(O)CCc1nc(-c2ccccc2)c(-c2ccccc2)o1 [Oxaprozin] (20 µM) | 1.08 | 1.04 | 0.984 | 1.06 | 1.04 (inactive) | 1.03 (inactive) | 1.03 (inactive) | 1.01 (inactive) | 1 (inactive) | 0.96 (inactive) | 0.979 (inactive) | 1.1 (inactive) |
| O=C1Nc2ccc(Cl)cc2[C@@](C#CC2CC2)(C(F)(F)F)O1 [Efavirenz] (20 µM) | 1.25 | 1.01 | 1.02 | 1.22 | 0.986 (inactive) | 1.02 (inactive) | 0.936 (inactive) | 1.04 (inactive) | 0.985 (inactive) | 1.02 (inactive) | 0.997 (inactive) | 0.935 (inactive) |
| COc1cc(C(=O)N2CCOCC2)cc(OC)c1OC [Trimetozine] (20 µM) | 0.932 | 0.972 | 0.986 | 1.05 | 0.989 (inactive) | 1.05 (inactive) | 1.04 (inactive) | 1.12 (inactive) | 0.998 (inactive) | 0.99 (inactive) | 1 (inactive) | 1.04 (inactive) |
| CC(C)NNC(=O)c1ccncc1 [Iproniazide phosphate] (20 µM) | 1.05 | 1.13 | 1.09 | 1.06 | 0.977 (inactive) | 1.06 (inactive) | 1 (inactive) | 1.13 (inactive) | 1.01 (inactive) | 0.987 (inactive) | 1 (inactive) | 0.994 (inactive) |
